High-throughput results deposited in PubChem by National Center for Advancing Translational Sciences (NCATS).
The list is not random: actives were taken first. Their share in the collection is about 1.1%.
Giardia FBPA inh-1 = Giardia lamblia aldolase inhibition. A8B2U2. purified Giardia FBPA. Potency, µM (series often up to 59.6 µM), usual class: inhibitors. 290,000 compounds, 0.71% hits; note: nearly all actives have a fitted effect of over 55% in size
Target sequence (A8B2U2 whole entry, looked up): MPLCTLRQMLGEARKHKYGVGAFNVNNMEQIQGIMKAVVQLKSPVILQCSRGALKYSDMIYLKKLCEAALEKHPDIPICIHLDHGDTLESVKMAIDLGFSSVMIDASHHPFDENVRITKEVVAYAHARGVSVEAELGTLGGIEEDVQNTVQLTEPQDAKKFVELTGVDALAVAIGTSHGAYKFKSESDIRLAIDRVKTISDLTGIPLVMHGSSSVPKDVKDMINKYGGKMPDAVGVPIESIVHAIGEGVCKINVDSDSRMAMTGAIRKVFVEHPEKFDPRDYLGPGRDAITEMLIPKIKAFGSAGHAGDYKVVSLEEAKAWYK
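40 nM FBPA preincubated 10 min at RT with compound (up to 57.5 uM final), then substrate plus GAPDH/TPI/NAD/arsenate coupling and diaphorase/resazurin added. Fluorescence read after 20 min at RT, 525/598 nm.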
AmpC inh no detg = AmpC beta-lactamase inhibition without detergent. 330,000 compounds, 0.52% hits. Potency, µM (highest dose often 57.1 µM), most hits filed as inhibitors. P00811. AmpC nitrocefin hydrolysis, absorbance 480 nm, 0.0001% Triton; note: nearly all actives have a fitted effect of over 20% in size
Target sequence (P00811 whole entry, looked up): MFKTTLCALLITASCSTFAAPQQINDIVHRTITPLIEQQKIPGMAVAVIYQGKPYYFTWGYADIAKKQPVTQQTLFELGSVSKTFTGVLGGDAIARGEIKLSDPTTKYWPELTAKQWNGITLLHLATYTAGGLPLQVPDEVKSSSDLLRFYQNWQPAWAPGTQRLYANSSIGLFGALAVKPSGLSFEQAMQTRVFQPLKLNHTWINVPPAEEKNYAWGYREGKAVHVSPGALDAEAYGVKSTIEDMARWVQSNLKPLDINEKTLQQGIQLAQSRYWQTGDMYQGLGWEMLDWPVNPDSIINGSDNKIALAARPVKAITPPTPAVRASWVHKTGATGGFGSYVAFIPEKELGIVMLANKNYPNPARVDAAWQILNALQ
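AmpC (5.3 nM in the dispensed reagent) in 20 mM phosphate pH 7.0 with 0.01% (detergent screen) or 0.0001% Triton X-100 was preincubated with compounds for 15 min at room temperature. Nitrocefin was then added from an 800 uM solution, and hydrolysis was followed at 480 nm.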
AMA1 RON2 block = disrupts binding of P. falciparum AMA1 to RON2; AlphaScreen AMA1-biotinylated RON2 peptide binding; Potency, µM (doses to about 58.2 µM), actives largely listed as inhibitors; 360,000 compounds, 0.2% hits; note: nearly all actives have a fitted effect of over 45% in size
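AMA1 (3D7) with his tag at 25 nM final met compounds first, then biotinylated RON2 peptide at 25 nM; detection used donor plus acceptor beads, 10 µg/mL apiece, read by AlphaScreen after 30 min at room temperature.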
AmpC detergent = inhibitors of E. coli AmpC beta-lactamase with detergent | AmpC hydrolysis of nitrocefin, absorbance 480 nm, 0.01% Triton | P00811 | 370,000 compounds, 0.041% hits | AID 485294 | Potency, µM (top dose mostly 114 µM), actives largely listed as inhibitors; note: nearly all actives have a fitted effect of over 25% in size
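AmpC (5.3 nM in the dispensed reagent) in 20 mM phosphate pH 7.0 with 0.01% (detergent screen) or 0.0001% Triton X-100 was preincubated with compounds for 15 min at room temperature. Nitrocefin was then added from an 800 uM solution, and hydrolysis was followed at 480 nm.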
Giardia growth = blocks growth of Giardia lamblia trophozoites. shares compounds with Giardia FBPA inh-1. Giardia lamblia trophozoite growth inhibition. Potency, µM (top dose mostly 57.5 µM), actives largely listed as inhibitors. 1,500 compounds, 5% hits;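 note: trophozoites exposed to compound for 48 h at 37 °C; nearly all actives have a fitted effect of over 70% in size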
Mammal cell tox = counter-screen for Giardia aldolase inhibitors: mammalian cell toxicity | shares compounds with Giardia FBPA inh-1 | mammalian cell viability counter-screen, qHTS | Potency, µM (doses to about 57.5 µM), most hits filed as inhibitors | 1,500 compounds, 4% hits;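 note: Chinese hamster ovary cells used as mammalian cytotoxicity surrogate; viability measured as cellular ATP by luminescence; compound exposure lasted 48 h before reading; nearly all actives have a fitted effect of over 60% in size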
Giardia FBPA inh-2 = confirmation of Giardia fructose-bisphosphate aldolase inhibitors; shares compounds with Giardia FBPA inh-1; purified Giardia aldolase enzyme activity, qHTS; Potency, µM (series often up to 57.5 µM), hits mostly inhibitors; 1,500 compounds, 5% hits; AID 2787; note: nearly all actives have a fitted effect of over 45% in size
Rabbit aldolase = selectivity test for Giardia aldolase inhibitors: rabbit aldolase; Rabbit muscle FBPA enzyme inhibition, selectivity counter-screen; 1,500 compounds, 4% hits; shares compounds with Giardia FBPA inh-1; Potency, µM (doses to about 57.5 µM), hits mostly inhibitors; AID 2794; note: nearly all actives have a fitted effect of over 60% in size
GAPDH counter = counter-screen for Giardia aldolase inhibitors: GAPDH coupling enzyme. shares compounds with Giardia FBPA inh-1. GAPDH coupling enzyme counterscreen, biochemical, qHTS. Potency, µM (doses to about 57.5 µM), hits mostly inhibitors. 1,500 compounds, 6% hits. AID 2795; note: nearly all actives have a fitted effect of over 55% in size
Hits are given with their value; i = inactive; ? = inconclusive; nt = not tested or not shown; [ ] = remark or other dose. Calls come from the whole dose curve; as a rule, active = well fitted curve in the direction sought with a large enough effect; inconclusive = small, poorly fitted or top-dose-only effect, or another doubt; inactive = no such curve, though single readings can be large; an effect the other way counts as inactive or inconclusive.

SMILES	Giardia FBPA inh-1	AmpC inh no detg	AMA1 RON2 block	AmpC detergent	Giardia growth	Mammal cell tox	Giardia FBPA inh-2	Rabbit aldolase	GAPDH counter
Cc1cccc(N2C(=O)CC(Sc3ncn[nH]3)C2=O)c1 (centres undefined)	20µM	i	i	i	i	i	i	i	i
Cc1ccc([N+](=O)[O-])cc1NC(=S)NC(=O)c1c(Cl)cnn1C	7.94µM	i	i	i	i	i	i	i	i
Cc1ccc(OCCCn2ccnc2)c(Br)c1	18µM	i	i	i	i[10.4 µM]	i	i	i	i
CCC(C)NC(=O)c1ccc2nc(CCc3ccccc3)oc2c1 (centres undefined)	nt	nt	nt	i	nt	nt	nt	nt	nt
Cc1ccc(NC(=O)CN(C)CC(=O)Nc2ccccc2Oc2ccccc2)cc1	13µM	i	i	i	i	i	i	i	i
O=c1[nH]c(COc2ccc(Cl)cc2Br)nc2ccccc12	nt	i	i	i	nt	nt	nt	nt	nt
Cc1ccc(C(=O)N2c3ccccc3N=C(c3ccccc3)C2C(=O)NC(C)C)cc1 (centres undefined)	nt	nt	i	nt	nt	nt	nt	nt	nt
Cc1ccc(NC(=S)c2ccncc2)c(C)c1	16µM	i	i	i	i	i	i	i	i
Cc1ccccc1C(=O)NNC(=S)NC(=O)c1ccccc1	?	i	i	?	i	i	i	i	i
O=C(Nc1ccc(NC(=O)c2cccs2)cc1)c1ccc2c(c1)OCO2	i	i	i	i	nt	nt	nt	nt	nt
CSc1ccc(/C=N\Nc2nncn2N)cc1	?	i	i	i	i	i	2.31µM	6.51µM	3.26µM
Cc1ccc(-n2c(=S)[nH]c3[nH]ncc3c2=O)cc1	15.8µM	i	i	i	i	i	i	i	i
O=C(NCCCNCCCNC(=O)c1ccc(/C=N/O)nc1)c1ccc(/C=N/O)nc1	3.97µM	i	i	i	i	i	i	i	i
CCCN1CCC(N2CCN(c3ccc([N+](=O)[O-])cc3)CC2)CC1	15.8µM	i	?	?	i[10.4 µM]	i	i	i	i
CO/N=C(/C(=O)N[C@@H]1C(=O)N2C(C(=O)O)=CCS[C@H]12)c1cnc(N)s1	15.8µM	i	nt	50.1µM	i	i	i	i	i
Cc1ccc(OCCCn2ccnc2)c([N+](=O)[O-])c1	i	i	?	i	nt	nt	nt	nt	nt
Cc1cc(NCc2ccncc2)ccc1Br	22µM	i	25µM	i	i	i	i	i	i
COc1cccc2sc(Nc3nnc(-c4ccc(F)cc4)o3)nc12	16µM	i	i	?	i	i	i	i	i
COc1ccccc1NC(=O)c1sc2ncn(Cc3cccc(C)c3)c(=O)c2c1C	i	?	i	i	nt	nt	nt	nt	nt
C[Si](C)(C)C#Cc1ccccc1NC(=S)Nc1ccccc1	i	nt	nt	nt	nt	nt	nt	nt	nt
CCc1ccc(NC(=O)N(CCN2CCOCC2)Cc2ccc3c(c2)CCCN3CC)cc1	?	i	?	i	nt	nt	nt	nt	nt
Cn1c(=S)c2[nH]c(SCCN3CCCC3)nc2n(C)c1=O	11µM	i	i	i	i[10.4 µM]	i	i	i	i
CCOC(=O)c1c(NC(=O)CC)sc2c1CCN(Cc1ccccc1)C2	11µM	i	i	i	?	i	i	i	i
NC(=O)c1ccsc1NC(=O)COC(=O)COc1ccccc1F	i	i	i	i	nt	nt	nt	nt	nt
CCOC(=O)C1=CCN(S(=O)(=O)c2ccc(C)cc2)C1c1ccc(Cl)cc1 (centres undefined)	nt	nt	i	nt	nt	nt	nt	nt	nt
SMILES	Giardia FBPA inh-1	AmpC inh no detg	AMA1 RON2 block	AmpC detergent	Giardia growth	Mammal cell tox	Giardia FBPA inh-2	Rabbit aldolase	GAPDH counter
Oc1ccc(/C=N/N=C(c2ccccc2)c2ccccc2)c(O)c1O	5.6µM	i	i	i	i[10.4 µM]	i	10µM	?	?
O=C(NN1C(=O)/C(=C/c2ccc(O)c(O)c2)SC1=S)c1ccccc1	14.1µM	i	?	i	i	i	i	i	i
O=C(Nc1ccccc1)c1cc(C2CCCCN2C(=O)CCc2ccccc2)on1 (centres undefined)	nt	nt	i	nt	nt	nt	nt	nt	nt
CN(C)c1ccc(NC2=C(Cl)C(=O)c3ccccc3C2=O)cc1	?	i	7.94µM	?	11.3µM	32.6µM	?	?	3.66µM
Cn1c(NN=O)nc2ccccc21	7.9µM	i	i	i	i	16µM	i	i	i
COc1cccc(CNC(=O)CSc2ccc(-c3sc(-c4ccccc4)nc3C)nn2)c1	nt	nt	nt	i	nt	nt	nt	nt	nt
Cc1ccccc1C(N)c1ccncc1 (centres undefined)	14µM	i	i	?	i	i	i	i	i
C/C(CS(=O)(=O)c1ccc(Cl)cc1)=N/NC(N)=S	15.8µM	i	i	i	i[10.4 µM]	i	i	i	i
Cn1ccnc1SC(C(=O)O)c1ccccc1 (centres undefined)	14.1µM	i	i	?	?	i	i	i	i
O=C(O)c1ccc(Cl)c(S(=O)(=O)Nc2ccc3[nH]c(=O)[nH]c3c2)c1	?	i	i	i	i	i	18.3µM	?	16.3µM
Cc1[nH]n(-c2ccccc2)c(=O)c1/C=N/NC(=O)COc1ccccc1[N+](=O)[O-]	?	i	i	i	nt	nt	nt	nt	nt
c1ccc(-c2nn[nH]n2)nc1	7.92µM	i	?	i	i	i	i	i	i
O=C(Nc1nnc(-c2ccc(Cl)cc2)o1)c1ccc(N2C(=O)CCC2=O)cc1	i	i	i	?	nt	nt	nt	nt	nt
O=C(O)c1cc2ncc(CCO)cn2n1	15.8µM	i	i	i	i	i	i	i	i
CC(C)C[C@H](NC(=O)/C=C/[C@H]1O[C@@H](n2ccc(=O)[nH]c2=O)[C@H](O)[C@@H]1O)C(=O)O	nt	nt	i	nt	nt	nt	nt	nt	nt
COc1ccc(CCn2c(NN=C(C)C)nc3c2c(=O)[nH]c(=O)n3C)cc1	2.8µM	i	i	i	i	i	13µM	?	14µM
COc1ccc(S(=O)(=O)N2CCC(C(=O)N[C@@H](C)C(=O)NCc3ccco3)CC2)cc1	nt	nt	i	nt	nt	nt	nt	nt	nt
CC1CN(C(=O)CCCN2C(=O)c3ccccc3C2=O)CC(C)O1 (centres undefined)	i	i	i	i	nt	nt	nt	nt	nt
Cc1ccc(C2/C(=C(/O)c3ccc(Br)cc3)C(=O)C(=O)N2Cc2ccco2)o1 (centres undefined)	20µM	i	i	i	?	i	i	i	i
C/C(CC1CC(C)(C)OC1=O)=N\NC(N)=S (centres undefined)	19.9µM	i	i	i	i	i	i	i	i
Cc1ccc(S(=O)(=O)N2CCN(CCc3ccccc3)CC2)c(C)c1	20µM	i	?	i	i	i	i	i	i
COc1ccc(-c2onc(C)c2C)cc1S(=O)(=O)N(C)Cc1ccccc1	nt	nt	nt	i	nt	nt	nt	nt	nt
O=C(c1cccc(Cl)c1)N1CCN(CCCc2ccccc2)CC1	12.6µM	i	?	i	i	i	i	i	i
O=C(c1ccccc1)N1CCN(CCc2ccccc2)CC1	i	i	i	i	nt	nt	nt	nt	nt
CCN1C[C@@H]2[C@@H]3C(=O)N(C)C(=O)[C@@H]3[C@](Cc3ccccc3)(C1=O)N2C(=O)c1ccc(C(C)(C)C)cc1	nt	nt	i	nt	nt	nt	nt	nt	nt
Nc1c(-c2nc(-c3cccs3)no2)nnn1-c1ccc(Cl)cc1	nt	nt	nt	i	nt	nt	nt	nt	nt
CC(C)N(Cc1ccccc1)C(=O)CSc1nccn1C	i	i	i	i	nt	nt	nt	nt	nt
COC(=O)c1cc(NC(=O)c2sc3ncn(Cc4cccc(F)c4)c(=O)c3c2C)cc(C(=O)OC)c1	nt	nt	nt	i	nt	nt	nt	nt	nt
